Screening data: PubChem BioAssay, National Center for Advancing Translational Sciences (NCATS)
The list is not random: actives were taken first. Their share in the collection is about 21%.
TDP1 cell noCPT – qHTS for Inhibitors of human tyrosyl-DNA phosphodiesterase 1 (TDP1): qHTS in cells in absence of CPT; 420,000 compounds, 15% hits; AID 686978, 2013; Potency, µM (titrated, usually from 46.2 µM), for inactives: top-dose activity change, negative = growth inhibition, most hits filed as inhibitors; DT40 Tdp1-/- hTDP1 cells, no CPT, ATP luminescence, 48 h; further: potency means the concentration at half of the fitted maximal effect; on the % scale 0 is the no-effect control and ±100 the full control effect; nearly all actives have a fitted effect of over 55% in size
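Chicken DT40 Tdp1-/- cells stably complemented with human TDP1 were seeded at 400 cells/well with DMSO in place of 20 nM camptothecin. After compound pinning, cells grew at least 48 hr at 37 °C; viability read by CellTiter-Glo luminescence.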
ClpP mod – qHTS Assay for Activators of ClpP; ATP-dependent Clp protease proteolytic subunit (Bacillus subtilis (strain 168)), P80244; purified B. subtilis ClpP, FRET peptide cleavage, 20 min; Potency, µM (series often up to 57.5 µM), without a hit: top-dose activity change, negative = active; 340,000 compounds, 1.9% hits; active means well fitted falling curve with a large enough effect; inconclusive means small, poorly fitted or top-dose-only effect; inactive means no such curve, though single readings can be large or run the other way; further: potency means the concentration at half of the fitted maximal effect; the source files actives as falling curves though it sought activators and does not explain the sign; nearly all actives have a fitted effect of over 65% in size
Target sequence (P80244 whole entry, looked up): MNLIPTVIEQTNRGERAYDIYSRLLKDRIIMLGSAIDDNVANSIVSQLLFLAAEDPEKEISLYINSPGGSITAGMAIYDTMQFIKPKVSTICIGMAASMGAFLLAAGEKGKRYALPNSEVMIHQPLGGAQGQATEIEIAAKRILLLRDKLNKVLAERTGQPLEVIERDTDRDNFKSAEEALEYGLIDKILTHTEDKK
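FRET quenching reversal measured ClpP activation: 10 microg/mL B. subtilis ClpP at pH 8 with the FRET-FV decapeptide, read at 430 nm after 320 nm excitation. The 20-min minus 0-min signal was scaled between DMSO/no-enzyme wells and ADEP (5.8 microM final).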
DRD3 antagonist – blocks the human D3 dopamine receptor. AID 652054. D3R cells, DiscoveRx beta-arrestin luminescence, antagonist mode; stronger effect = lower value. 360,000 compounds, 2.5% hits. max response, negative = inhibition, %; in the data active means max response below about -50%; inconclusive means no clear call, values can overlap the other calls; further: on the % scale 0 is the no-effect control and ±100 the full control effect
Target sequence (P35462 whole entry, looked up): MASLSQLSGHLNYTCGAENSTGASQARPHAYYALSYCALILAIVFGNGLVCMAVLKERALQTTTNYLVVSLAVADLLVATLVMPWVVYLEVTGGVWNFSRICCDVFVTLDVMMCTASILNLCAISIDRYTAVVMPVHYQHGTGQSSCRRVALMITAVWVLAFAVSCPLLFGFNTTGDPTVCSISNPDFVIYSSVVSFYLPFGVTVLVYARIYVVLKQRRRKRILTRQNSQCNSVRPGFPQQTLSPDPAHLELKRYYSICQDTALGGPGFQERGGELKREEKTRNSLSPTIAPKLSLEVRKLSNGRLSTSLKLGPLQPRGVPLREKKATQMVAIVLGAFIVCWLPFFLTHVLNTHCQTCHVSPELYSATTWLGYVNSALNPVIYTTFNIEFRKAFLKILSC
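Cells plated overnight at 1500 cells/well, then exposed to library compounds with dopamine controls for 90 minutes at 37 degrees C. DiscoveRx reagent added for 30–60 minutes at room temperature; luminescence read, quantitative HTS format.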
IL1B secr inh – blocks inflammasome-driven IL-1 beta release. THP-1 LPS/ATP IL-1B secretion, AlphaLISA, 16 h; stronger effect = lower value. 360,000 compounds, 4.7% hits. activity change, % at 57.5 µM; in the data active means activity change below about -50%; inconclusive means mostly about -30% to -49%; further: on the % scale 0 is the no-effect control and ±100 the full control effect
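THP-1 cells pretreated 1 hr with compounds (up to 57.5 uM final), then stimulated with LPS (250 ng/mL final) plus ATP (1.25 mM final); secreted IL-1B measured by AlphaLISA after 16 hr, decreased signal indicating inhibition.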
D3 ag – activates the human D3 dopamine receptor | P35462 | D3R DiscoveRx beta-arrestin cells, luminescence, 90 min | max activation, % | 410,000 compounds, 0.58% hits; in the data active means max activation above about 30%; further: 0% is about no effect
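Agonist-mode cell screen: cells plated at 1500/well and incubated overnight at 37 °C, then exposed to library compounds for 90 min at 37 °C. Detection reagent was added for 30–60 min at room temperature, and luminescence was read.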
DT40 TDP1 CPT – DT40-hTDP1 cell growth loss with CPT. chicken DT40 Tdp1-/-;hTDP1 cells + 20 nM CPT, ATP luminescence, 48 h. Potency, µM (doses to about 46.2 µM), for inactives: at the highest dose activity change, negative = growth inhibition, hits mostly inhibitors. 420,000 compounds, 12% hits. AID 686979; further: potency means the concentration at half of the fitted maximal effect; on the % scale 0 is the no-effect control and ±100 the full control effect; nearly all actives have a fitted effect of over 55% in size
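Chicken DT40 Tdp1-/- cells stably complemented with human TDP1 were seeded at 400 cells/well in medium containing 20 nM camptothecin, exposed to pin-transferred compounds, and grown at 37 °C for at least 48 hr. Viability was read as ATP luminescence.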
An asterisk follows results filed as active; i = inactive; ? = inconclusive; nt = no result given; ! = a repeat was not active; [ ] = dose if it differs, or a comment. Unless noted, the call rests on the fitted dose curve; in most records, active means well fitted inhibition curve with a large enough effect; inconclusive means small, poorly fitted or top-dose-only effect; inactive means flat fitted curve, though single readings scatter.

SMILES | TDP1 cell noCPT | ClpP mod | DRD3 antagonist | IL1B secr inh | D3 ag | DT40 TDP1 CPT
COc1cccc(CNC(=O)C(CC(C)C)NC(=O)c2ccccc2C)c1 (stereo unspecified) | -21% | 0% | -15 | 8 | 2 | 12%
COc1ccc(NC(=O)CC(C)NCCCN2CCCC2=O)cc1 (stereo unspecified) | 7% | 1% | -1 | -10 | -1 | 2%
CO[C@H]1[C@H](NC(=O)c2ccco2)c2ccccc2C12CCN(Cc1cnc(N(C)C)s1)CC2 | -13% | nt | nt | nt | nt | 4%[9.04 µM]
Cc1nc2[nH]c(=O)[nH]c(=O)c2[nH]1 | -20%[9.04 µM] | nt | nt | nt | nt | 11%[9.04 µM]
COc1cccc(NC(=O)CC(=O)c2ccccc2)c1 | -15% | nt | -8 | -5 | -6 | 9%
CCOC(=O)c1[nH]c2ccc(F)cc2c1NC(=O)CCN1CCOCC1 | 13% | nt | -10 | 7 | 3 | 4%
CCOC(=O)c1csc(CCNC(=O)c2ccccc2)n1 | ? | 0% | 12 | -19 | 5 | -20%
O=Cc1c(NC2CCCCC2)c2ccccc2[nH]c1=O | -16% | 0% | 3 | -9 | 1 | 4%
Cn1nc(-c2ccccc2)c2cc(C(=O)O)sc21 | -14% | nt | -24 | -14 | -4 | -18%
CC(=O)NCCNC(=O)C1(C)Cc2c(-c3ccccc3)ccnc2O1 (stereo unspecified) | -13% | -10% | 0 | 8 | -3 | -15%
Oc1ccc(C2C=C(c3ccc(F)cc3)Nc3ncnn32)cc1 (stereo unspecified) | 4% | -19% | -4 | 3 | 5 | -3%
O=C(CCN1CCCCC1)c1ccccc1 | 13µM* | -2% | -21 | -4 | -4 | 11µM*
COc1ccc(-c2nc3c(C)cc(Br)cn3c2Cc2ccccc2)cc1OC | 6.5µM* | -5% | 5 | -2 | 1 | 7.3µM*
CSC1SCC2C(=O)N(C)C(C(C)C)C(=O)OCC(NC(=O)c3cnc4ccccc4n3)C(=O)NC(C)C(=O)N(C)C1C(=O)N(C)C(C(C)C)C(=O)OCC(NC(=O)c1cnc3ccccc3n1)C(=O)NC(C)C(=O)N2C (stereo unspecified) | -83% | 0% | -17 | -116* | -17 | -72%
CCc1ccc(CN2CCC(n3nccc3NC(=O)c3ccccc3C)CC2)cc1 | ? | -1% | 21 | -19 | 8 | 21µM*
N#Cc1nc(-c2ccc(F)cc2)oc1NCc1ccco1 | ? | 4% | 4 | -8 | 2 | -20%
O=C(NCCc1ccccc1)c1cc(-c2ccccc2)c(N2CCOCC2)s1 | 16µM* | ? | -8 | ? | -14 | ?
COc1ccc(/C=C(\C#N)c2nc3ccccc3[nH]2)cc1O | 21µM* | nt | 1 | ? | 2 | 15µM*
CC(C)c1ccc(S(=O)(=O)N2CCN(C(=O)CCc3nc4ccccc4c(=O)[nH]3)CC2)cc1 | ? | 0% | 22 | 19 | 2 | ?
O=C(CSc1nnc(NC2CCCCC2)s1)Nc1ccc2c(c1)C(=O)c1ccccc1C2=O | ? | 0% | 45 | -30 | 2 | ?
CC(=O)Nc1cc(NC(C)=O)cc(C(=O)OCC(=O)c2ccc3c(c2)OCO3)c1 | -5% | -3% | 12 | 8 | 6 | 4%
COc1ccc(OCCCC(=O)NNC(=O)c2ccncc2)cc1 | 4% | -1% | 5 | 10 | 0 | 10%
COc1ccc2c(=O)c(-c3ccccc3C)c(C)oc2c1 | 13µM* | -12% | -12 | -23 | -4 | ?
CCN(c1ccccc1)S(=O)(=O)c1ccc(OC)c(NC(=O)C2=NN(c3ccccc3)C(=O)CC2)c1 | -27% | 0% | 58 | 42 | 2 | -18%
COc1ccc(C(=O)CCC(=O)N2CCN(c3ccccc3)CC2)cc1 | ? | -1% | 4 | -15 | 3 | 16µM*
SMILES | TDP1 cell noCPT | ClpP mod | DRD3 antagonist | IL1B secr inh | D3 ag | DT40 TDP1 CPT
Nc1cccc2cccnc12 | 5.6µM* | -2% | nt | nt | nt | 1.8µM*
CCOC(=O)c1cc(-c2ccccc2)sc1NC(=O)C(C)Sc1nnc(C)s1 (stereo unspecified) | -84% | nt | -9 | -77* | 4 | -59%
O=C(Cn1[nH]c(=O)c2ccccc2c1=O)NNC(=O)c1ccccc1 | -10% | -6% | -6 | 21 | -15 | -27%
CC(=O)N1CCC[C@H]1C(=O)N1CCc2c(cnc(C)c2CNC(=O)/C=C/c2cccs2)C1 | -3% | nt | nt | nt | nt | -6%[9.04 µM]
COc1cc(NC(=O)c2ccc([N+](=O)[O-])o2)ccc1NC(=O)c1ccco1 | 0.92µM* | 1% | -9 | -27 | 8 | 0.65µM*
O=[N+]([O-])c1cccc2c(Cl)ccnc12 | ? | nt | -18 | -4 | -3 | ?
CC1CC(NC(=O)Cc2ccc(Br)cc2)CC(C)(C)C1 (stereo unspecified) | ? | -4% | -14 | -11 | 2 | 16µM*
C=CCn1c(NCc2cc(Cl)ccc2O)nc2ccccc21 | ? | nt | 6 | -69* | 5 | ?
Cc1ccc(-c2nc3ccccc3[nH]2)cc1NC(=O)COc1ccc(Cl)cc1Cl | 5.2µM* | 2% | nt | nt | 4 | 6.5µM*
Cc1ccc(N2CC(C)Cn3c2nc2c3c(=O)[nH]c(=O)n2C)cc1C (stereo unspecified) | ? | -27% | ? | 31 | -12 | -19%
CCN(CC)C(=O)Oc1ccc2c(=O)c(-c3ccc(OC)cc3)c(C)oc2c1 | -19% | -1% | -9 | -7 | 2 | -22%
COc1cc(Cc2cc(OC)c(O)c(OC)c2)cc(OC)c1O | 21µM* | 0% | 8 | -1 | 7 | 16µM*
O=C(Nc1cc(Cl)cc(Cl)c1)c1ccc(F)c(S(=O)(=O)N2CCCC2)c1 | 21µM* | -24% | nt | nt | -2 | 16µM*
CCCn1c(C(C)Nc2nc(-c3cccc(Br)c3)cs2)nc2ccccc21 (stereo unspecified) | ? | -4% | 14 | 15 | 31* | ?
COc1ccc(N2CCN(CCCNC(=O)c3nnc(Cc4ccc(F)cc4)o3)CC2)cc1 | ? | 0% | nt | nt | -4 | 16µM*
Nc1ncnc2c1ncn2[C@@H]1O[C@H](C(=O)NS(=O)(=O)c2ccccc2[N+](=O)[O-])[C@@H](O)[C@H]1O | ? | -1% | 10 | 23 | 3 | ?
Cn1c(=O)c2c(nc(NCc3ccccc3)n2CC(=O)NCc2ccccc2)n(C)c1=O | -28% | 4% | 0 | 9 | 4 | 4%
Cc1ccc(NC(=O)CSc2nccn2-c2ccccc2)cc1 | ? | 1% | nt | nt | -7 | ?
Cc1cccc(C)c1NC(=O)C1(C)CSCC(=O)N1CCc1ccc(O)cc1 (stereo unspecified) | 3% | 2% | -1 | 8 | -2 | 24%
CC(C)NC(=O)c1cccc2c(-c3ccc(F)c(F)c3)coc12 | 21µM* | -9% | 1 | -26 | -3 | ?
